In the library only some 2.4% were active in any assay of this set; here they are far more common.
FEN1 inhibitor = human FEN1 inhibition; P39748; Recombinant FEN1 flap cleavage, fluorescence, 15 min; Potency, µM (titrated, usually from 114 µM), for inactives: at the highest dose activity change, negative = inhibition, actives largely listed as inhibitors; 390,000 compounds, 0.35% hits; AID 588795; further: on the % scale 0 is the no-effect control and ±100 the full control effect; nearly all actives have a fitted effect of over 65% in size
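In this screen, 50 nM flap DNA substrate was added to 10 nM FEN1 pretreated with compound for 15 min at room temperature; cleavage was followed with reads at 0 and 15 min, and Hill fitting gave concentration–response parameters.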
Pol beta inh = DNA polymerase beta (human) inhibition. Pol beta primer extension/strand displacement, fluorescence kinetic. AID 485314. Potency, µM (series often up to 114 µM), for inactives: at the highest dose activity change, negative = inhibition, usual class: inhibitors. 340,000 compounds, 1.3% hits; further: on the % scale 0 is the no-effect control and ±100 the full control effect
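Preincubation: enzyme (10 nM) with compound, 15 min, RT. Reaction: substrate added to 50 nM final. Reads: 0 and 10 min. Analysis: normalized, Hill fit.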
POLH inh = inhibitors of human DNA polymerase eta; Q9Y253; recombinant Pol eta, fluorescent DNA replication assay; 390,000 compounds, 1.2% hits; Potency, µM (series often up to 114 µM), for inactives: top-dose activity change, negative = inhibition, usual class: inhibitors; further: on the % scale 0 is the no-effect control and ±100 the full control effect
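Pol eta at 10 nM preincubated with compounds 15 min at room temperature; reaction started with fluorescent substrate (50 nM final) and read kinetically at 0 and 10 min.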
POLI inh = inhibitors of human DNA polymerase iota; Pol iota fluorescent replication assay, 10 min; Potency, µM (highest dose often 115 µM), inactives show at the top dose activity, negative = inhibition, most hits filed as inhibitors; 390,000 compounds, 1% hits
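Fluorescent replication assay read twice, at 0 min and 10 min after adding 50 nM (final) substrate. Enzyme (10 nM) and compounds were first incubated 15 min at room temperature; enzyme-free buffer wells were negative controls.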
Pol kappa inh = DNA polymerase kappa (human) inhibition; Q9UBT6; purified Pol kappa, fluorescent DNA synthesis assay, 10 min; Potency, µM (top dose mostly 107 µM), without a hit: at the highest dose activity, negative = inhibition, hits mostly inhibitors; 400,000 compounds, 0.53% hits; further: on the % scale 0 is the no-effect control and ±100 the full control effect
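First, compounds were pin-transferred onto 10 nM Pol kappa. After 15 min at room temperature, substrate was added to 50 nM final. Fluorescence was then measured kinetically at 0 and 10 min.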
WRN inhibitor = inhibitors of human WRN helicase; Q14191; WRN helicase unwinding, fluorescent forked duplex, kinetic; Potency, µM (highest dose often 114 µM), for the others: top-dose activity change, negative = inhibition, hits mostly inhibitors; 360,000 compounds, 0.46% hits; further: on the % scale 0 is the no-effect control and ±100 the full control effect; nearly all actives have a fitted effect of over 55% in size
Target sequence (Q14191 whole entry, looked up): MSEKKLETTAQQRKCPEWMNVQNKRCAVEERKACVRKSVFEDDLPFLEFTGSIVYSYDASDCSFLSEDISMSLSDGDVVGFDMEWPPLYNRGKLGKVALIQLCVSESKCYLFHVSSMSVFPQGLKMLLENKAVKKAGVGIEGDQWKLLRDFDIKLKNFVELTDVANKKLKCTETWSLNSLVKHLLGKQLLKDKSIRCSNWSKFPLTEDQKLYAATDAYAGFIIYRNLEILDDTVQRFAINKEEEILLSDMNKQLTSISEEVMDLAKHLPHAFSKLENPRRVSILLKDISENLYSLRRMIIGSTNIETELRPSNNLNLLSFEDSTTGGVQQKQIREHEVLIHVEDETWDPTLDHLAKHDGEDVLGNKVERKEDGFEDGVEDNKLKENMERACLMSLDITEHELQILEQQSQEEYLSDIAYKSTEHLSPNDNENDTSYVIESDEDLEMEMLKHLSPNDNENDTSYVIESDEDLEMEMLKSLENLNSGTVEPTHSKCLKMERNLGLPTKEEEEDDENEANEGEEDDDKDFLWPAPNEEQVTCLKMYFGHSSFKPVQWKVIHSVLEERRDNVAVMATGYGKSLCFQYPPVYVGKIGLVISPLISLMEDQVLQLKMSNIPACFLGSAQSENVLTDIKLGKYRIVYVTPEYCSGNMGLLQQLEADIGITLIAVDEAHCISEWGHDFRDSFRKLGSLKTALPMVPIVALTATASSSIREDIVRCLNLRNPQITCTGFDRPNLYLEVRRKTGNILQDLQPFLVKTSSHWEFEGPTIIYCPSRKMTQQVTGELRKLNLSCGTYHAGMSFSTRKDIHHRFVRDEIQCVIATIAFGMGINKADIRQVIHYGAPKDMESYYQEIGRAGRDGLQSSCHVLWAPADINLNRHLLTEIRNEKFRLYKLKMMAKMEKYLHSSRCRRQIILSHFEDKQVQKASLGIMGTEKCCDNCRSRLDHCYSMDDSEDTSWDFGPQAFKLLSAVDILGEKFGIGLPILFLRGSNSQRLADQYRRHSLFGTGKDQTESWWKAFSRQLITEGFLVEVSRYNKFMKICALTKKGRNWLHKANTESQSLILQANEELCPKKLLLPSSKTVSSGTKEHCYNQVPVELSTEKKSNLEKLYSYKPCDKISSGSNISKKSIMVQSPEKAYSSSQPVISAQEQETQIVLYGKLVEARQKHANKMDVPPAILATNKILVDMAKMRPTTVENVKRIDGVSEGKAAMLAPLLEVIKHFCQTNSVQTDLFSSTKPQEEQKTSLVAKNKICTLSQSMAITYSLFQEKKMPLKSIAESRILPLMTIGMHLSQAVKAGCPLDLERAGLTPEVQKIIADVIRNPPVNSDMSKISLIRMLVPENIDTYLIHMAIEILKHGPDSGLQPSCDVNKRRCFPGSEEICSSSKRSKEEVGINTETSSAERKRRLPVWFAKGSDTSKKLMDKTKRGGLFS
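WRN at 20 nM final was preincubated with compound for 15 min at room temperature; reaction started with 100 nM forked duplex oligonucleotide carrying fluorophore and quencher plus 2 mM ATP (final). Unwinding followed kinetically by red fluorescence (ex 525/em 598 nm).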
* = called active by the depositor; ? = inconclusive; nt = no result given; [ ] = another dose, or the depositor's remark. The call rests on the fitted dose curve; in most records, active means well fitted curve in the direction sought with a large enough effect; inconclusive means small, poorly fitted or top-dose-only effect, or another doubt; inactive means no such curve, though single readings can be large; an effect the other way counts as inactive or inconclusive. Potency means the concentration at half of the fitted maximal effect.

SMILES	FEN1 inhibitor	Pol beta inh	POLH inh	POLI inh	Pol kappa inh	WRN inhibitor
O=C1CCCC(=NNC(=O)c2cc3ccccc3cc2O)C1	-1.7%	nt	-14.7%	79.4µM*	-38.7%	-25.0%
CC(C)c1ccc(CCNC(=O)CCNS(=O)(=O)c2ccc(Br)cc2)cc1	18.7%	nt	-3.2%	5.9%	4.3%	-0.9%
Cn1c(=O)cc(SCC(=O)N2CCCC2)c2ccc(Cl)cc21	-6.6%	24.5%	1.4%	6.3%	-8.9%	-2.6%
Cc1ccc(NC(=O)c2cc(NC(=O)c3ccco3)ccc2N2CCOCC2)cc1	-12.5%	1.2%	-1.7%	23.1%	-11.4%	1.6%
COc1ccc2ccccc2c1C(O)c1nccn1C (centres undefined)	?	-14.0%	-8.8%	25.1µM*	-26.5%	-22.3%
CCC1=NN2C(=N)/C(=C\c3cccn3-c3ccc(OC)cc3)C(=O)N=C2S1	-28.6%	0.4%	-19.1%	?	-9.6%	-3.2%
Cc1cc(-c2cccnc2)c(C#N)c(SCC#N)n1	-15.3%	4.2%	-11.4%	58.2%	-3.4%	-12.4%
COc1ccc(OC)c(S(=O)(=O)n2cnc3ccccc32)c1	10.9%	26.7%	-1.4%	7.5%	3.0%	1.4%
COc1ccccc1/C=C/C(=O)N1CCc2cc(OC)c(OC)cc2C1C (centres undefined)	0.4%	-9.4%	-17.1%	4.5%	-9.0%	5.9%
COc1ccc(CNC(=O)C(Cc2ccccc2)NS(=O)(=O)c2ccc3c(c2)CCN3C(C)=O)cc1 (centres undefined)	10.4%	25.1µM*	-8.9%	?	0.0%	nt
O=c1cc(CN2CCN(c3ccccc3)CC2)nc2scc(-c3ccccc3)n12	-2.0%	39.8µM*	-23.2%	56.2µM*	-42.5%	-1.9%
COc1ccc2oc(C(=O)OCC(=O)NCCc3ccccc3)c(C)c2c1	-0.2%	nt	-13.3%	-14.5%	-14.9%	7.9%
O=C1CC(NS(=O)(=O)c2ccc([N+](=O)[O-])cc2)CN1c1ccc2c(c1)OCCO2 (centres undefined)	-4.8%	nt	2.0%	17.0%	-8.3%	-1.6%
COc1ccc(-c2nc3c(n2O)CCc2c-3no[n+]2[O-])cc1	1.6%	14.5%	-29.3%	18.2%	6.1%	3.4%
CCCCc1nc2sc3c(SCC(=O)NCc4ccco4)ncnc3c2c2c1CCC2	6.4%	?	22.4µM*	-14.6%	-21.2%	-18.9%
Oc1c(/C=N/c2ccccn2)sc2ccccc12	-20.0%	22.4µM*	-16.8%	18.2%	-14.7%	-7.6%
Cc1oc2c(c1C(=O)c1ccccc1)C(=O)C(=O)c1ccccc1-2	-7.4%	56.2µM*	20µM*	0.891µM*	-9.7%	?
O=S(=O)(Nc1nc2ccc(S(=O)(=O)N3CCCC3)cc2s1)c1ccc(F)cc1	-4.6%	-1.8%	89.1µM*	?	-27.9%	-2.1%
Oc1ccc(-c2csc(Nc3ncccn3)n2)cc1O	?	?	1.1%	31.6µM*	-26.7%	?
COc1cn(CC(=O)Nc2cc(C)cc(C)c2)c(CN2CCCCC2)cc1=O	-0.2%	2.9%	-14.6%	18.3%	-12.5%[60.1 µM]	nt
Cn1c(=O)n(CCCc2ccccc2)c(=O)c2c1nc1n2CCN1c1ccc(F)cc1	-5.7%	?	-17.6%	19.4%	-17.9%	nt
Cc1cc(NC(=O)c2ccc(S(=O)(=O)N3CCc4ccccc43)cc2)no1	-17.3%	50.1µM*	-19.7%	?	-2.0%[60.1 µM]	-4.0%
Oc1cc2c(c(Cl)c1O)CCNC[C@H]2c1ccccc1	nt	nt	nt	nt	-13.0%[19.4 µM]	nt
CCCCn1c(N)c(N(CC(C)C)C(=O)c2ccc(C)o2)c(=O)[nH]c1=O	-6.9%	nt	-16.1%	39.8%	-10.0%	-2.0%
CC(=O)N1c2ccc(S(=O)(=O)NCC3CCC(C(=O)N4CCC(C)CC4)CC3)cc2CC1C (centres undefined)	-9.0%	22.8%	-14.1%	79.4µM*	-14.1%	1.9%
SMILES	FEN1 inhibitor	Pol beta inh	POLH inh	POLI inh	Pol kappa inh	WRN inhibitor
CCOc1ccc(C(=O)Cc2ccc3oc(C(=O)O)cc3c2)c(O)c1	-3.6%	?	12.8%	?	?	3.3%
O=C(O)CC/C(=C\c1ccccc1[N+](=O)[O-])c1nc2ccccc2s1	-1.1%	-14.5%	-5.9%	96.1%	-13.3%	-1.2%
CCn1c(SCC(=O)N2c3ccccc3Sc3ccccc32)nnc1-c1ccco1	-14.4%	44.7µM*	-13.9%	15.1%	-4.1%[60.1 µM]	-17.0%
COc1ccc(NS(=O)(=O)c2cccc(C(=O)N/N=C(/C)c3ccc(-n4ccnc4)cc3)c2)cc1	-14.4%	nt	-14.4%	39.8µM*	-12.8%	?
CN(CC(=O)NC(=O)NCc1ccccc1)CC(=O)Nc1ccc(Cl)c(C(F)(F)F)c1	-20.4%	nt	-11.2%	89.1µM*	-27.8%	-6.9%[11.6 µM]
CCNC(=O)COc1ccc(/C=N/NC(=O)c2cccnc2)cc1OC	-10.1%	45.2%	0.9%	-1.2%	0.1%	-0.8%
COc1ccccc1C(C#N)N1N=C(C)CC1c1ccccc1 (centres undefined)	-10.4%	22.4%	4.7%	-2.8%	-5.1%	-3.1%
O=C(NCCCN1CCCC1=O)c1ccc2c(c1)ncn2C1CCCCC1	17.0%	-14.4%	-4.1%	-10.0%	-15.4%	-1.8%
Cc1ccc(C(=O)OC2=C(C(=O)c3ccccc3)N(C)S(=O)(=O)c3ccccc32)cc1	15.2%	?	-18.9%	89.1µM*	-10.9%	nt
CCCCn1c(=O)[nH]c2nc3cc(N)ccc3nc2c1=O	?	5.62µM*	-10.1%	1.26µM*	-8.2%	50.1µM*
COc1cc2c(NC3CCN(C)CC3)nc(N3CCCN(C)CC3)nc2cc1OCCCCCC(N)=O	0.0%	nt	nt	-10.0%	-6.5%	nt
COC(=O)/C=C1/SC(=Nc2ccc(Cl)c(Cl)c2)NC1=O	11.6%	23.8%	79.4µM*	-25.6%	-10.3%	-10.5%[11.6 µM]
COc1ccc(NS(=O)(=O)c2cccc(C(=O)NN=Cc3cc(Br)c(O)c(Br)c3)c2)cc1	?	nt	44.7µM*	15.8µM*	?	?
Cc1ccc(S(=O)(=O)N(C)C)cc1NC(=O)c1cc(-c2ccco2)nc2ccccc12	9.7%	-0.5%	?	20µM*	?	?
COc1ccc(C(=O)NCc2ccc3c(c2)cc(C)n3C)cc1OC	-14.8%	-1.1%	-11.3%	?	-11.0%	-8.3%
Cc1ccccc1NC(=O)Cn1nnc(C(=O)NCCc2ccccc2)c1N	5.7%	14.1µM*	-17.7%	-11.1%	-7.5%	nt
Cc1cc(NC(=O)CSc2nnc(-c3cccc(F)c3)n2N)no1	19.5%	nt	-18.9%	70.8µM*	-5.3%	-4.6%
COc1ccc(-c2nc(SCC(=O)Nc3ccc4c(c3)OCCO4)c(-c3ccc(F)cc3)[nH]2)cc1	-16.5%	39.8µM*	-17.0%	?	-26.4%	nt
COc1ccc(NC(=O)COc2ccc(/C=C/c3cc[n+](C)cc3)cc2OC)cc1	-21.0%	?	-10.3%	?	-17.5%	-0.8%
S=c1[nH]nc(-c2ccco2)n1/N=C/C=C/c1ccccc1	-0.3%	12.7%	-20.9%	8.4%	4.2%	-9.4%

Source: PubChem BioAssay
